Screens: PubChem BioAssay, National Center for Advancing Translational Sciences (NCATS)
Most compounds without a hit are left out; they make up all but 2.4% or so of the library.
D2 PAM-1 = potentiates the human D2 dopamine receptor allosterically; P14416; DiscoveRx D2 beta-arrestin cells, luminescence, 90 min; 100% = 57 uM dopamine signal; potentiation, % (concentration not given with the values); 0.23% of 360,000 active; AID 624464; in the data active means potentiation above about 50%; inconclusive means mostly about 30% to 49%
Target sequence (P14416 whole entry, looked up): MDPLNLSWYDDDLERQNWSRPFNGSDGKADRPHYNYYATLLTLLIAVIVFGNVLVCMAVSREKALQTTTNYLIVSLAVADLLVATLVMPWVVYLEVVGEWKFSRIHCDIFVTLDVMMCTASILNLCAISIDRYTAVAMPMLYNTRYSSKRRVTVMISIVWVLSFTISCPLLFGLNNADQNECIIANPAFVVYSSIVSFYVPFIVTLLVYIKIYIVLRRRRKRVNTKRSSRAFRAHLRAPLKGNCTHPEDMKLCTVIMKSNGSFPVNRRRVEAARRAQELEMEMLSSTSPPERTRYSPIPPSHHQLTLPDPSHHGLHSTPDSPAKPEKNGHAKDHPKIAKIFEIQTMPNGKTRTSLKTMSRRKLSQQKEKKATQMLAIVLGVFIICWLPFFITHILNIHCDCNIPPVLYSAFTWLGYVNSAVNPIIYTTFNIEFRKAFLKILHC
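D2 cells co-treated with compound plus 50 nM dopamine (EC20) for 90 min at 37 deg C to detect potentiation. Beta-arrestin recruitment was read as enzyme-fragment luminescence after 1 h at ambient temperature. Full response was set by 57 uM dopamine.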
D2 PAM-2 = positive allosteric modulators of human D2 dopamine receptor. P14416. HEK293 T-REx D2, calcium flux, EC20 dopamine potentiation. potentiation, % at 10 µM. 0.34% of 340,000 active. AID 485347;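 active means potentiation over 3 SD above the plate norm, cut at about 30% in these data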
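Calcium flux readout, no-wash dye, 1 read/s. Inducible HEK293 Trex D2 line, overnight 30 C. Compound alone 180 s (agonist flags), then EC20 dopamine, another 180 s to score potentiation.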
D2 ag-1 = activates the human D2 dopamine receptor. P14416. DiscoveRx PathHunter D2 beta-arrestin, luminescence, 90 min; 100% = 57 uM dopamine signal. activation, % (test concentration not listed). 0.084% of 360,000 active; in the data active means activation above about 40%; inconclusive means between about 15% and that limit
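DiscoveRx PathHunter D2 beta-arrestin cells (2,100/well) attached overnight, then compound-stimulated 90 min at 37 C in HBSS/10 mM HEPES/0.1% Tween-20 buffer; beta-galactosidase complementation read by luminescence after 1 h at ambient temperature. Dopamine 57 uM final (EC100) as control.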
D2 ag-2 = D2 dopamine receptor (human) agonism | HEK293 T-REx D2 cells, calcium flux agonist mode | activation, % at 2 µM | 0.53% of 340,000 active;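 active means activation over 3 SD above normal in the single-dose calcium agonist read, cut at about 30% in these data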
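Calcium-flux readout, 1 cycle/sec over 180 s following compound pin transfer, in inducible HEK293 Trex D2 cells (force-coupled); dopamine controls included. Positive calcium responses during this window marked compounds as potential agonists.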
D2 antag = D2 dopamine receptor (human) antagonism. inhibition, % at 10 µM. P14416. HEK293 TREx D2 cells, calcium flux, dopamine EC80. AID 485344. 2% of 340,000 active; in the data active means inhibition above about 30%; inactive means below that, where a call was filed
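Calcium flux kinetic readout in an inducible HEK293 TREx D2 line plated overnight at 30 C. After 180 s compound exposure, an EC80 dopamine challenge follows with another 180 s kinetic read to detect antagonism.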
Large screens that a line does not name were inactive; ! = a repeat was not active.

Cc1cc(C)cc(NC(=O)COC(=O)c2ccc(CN3CCCC3=O)cc2)c1	none
O=C1CCCN2N=C(SCC(=O)N3N=C(c4ccc(Br)cc4)CC3c3ccc(F)cc3)SC2=N1 (configuration not stated)	none
O=S(=O)(Nc1ccccn1)c1ccc(Cl)c2ccccc12	D2 antag 30.6
c1ccc(-c2nnc(CN3CCCCC3)o2)cc1	none
CCOc1ccc(OCC)c(NC(=O)CSc2nnnn2CC)c1	D2 PAM-2 32
O=C(CSc1nnc(NC(=O)c2ccccc2F)s1)Nc1ccccc1F	D2 antag 36
CCCOC(=O)c1cccc(NC(=O)COc2ccc([N+](=O)[O-])cc2)c1	D2 antag 33
CC(C)OCCCNC(=O)c1ccc2c(c1)NC(=O)c1ccccc1S2	D2 PAM-2 37!
COC(=O)C1=C(C)N(c2ccc(Cl)c(Cl)c2)C(=O)C1	D2 antag 32.1
COc1ccc(CNC(=O)CN2C(=O)c3cccnc3Oc3ccc(C)cc32)cc1	none (no result: D2 PAM-1, D2 ag-1, D2 antag)
COc1cc(OC)c(NS(=O)(=O)c2c(C)nc3sc(C)cn3c2=O)cc1Cl	none (no result: D2 PAM-1, D2 ag-1, D2 antag)
C=CCNCCCCOc1ccccc1-c1ccccc1	D2 antag 49.2
Cn1c(=O)c(C(=O)COC(=O)c2cc(C(F)(F)F)nc3ccccc23)c(N)n(Cc2ccccc2)c1=O	none (no result: D2 PAM-1, D2 ag-1)
CC1CCCCN1C(=O)c1cccc(NC(=O)c2ccccc2)c1 (configuration not stated)	D2 antag 36.5
CCOC(=O)c1ccc(NC(=O)CSc2nnc(C3CC3)n2C)cc1	none
Cc1ccc(C(=O)N2c3nc(-c4ccco4)nn3C3(CCCCC3)[C@@H]3CCCC[C@@H]32)cc1	none (no result: D2 PAM-1, D2 ag-1, D2 antag)
CCc1ccc(S(=O)(=O)c2nnn3c2nc(N2CCOCC2)c2ccccc23)cc1	D2 PAM-2 32
COc1cc(OC)c(Nc2ncnc3onc(-c4cccc(Cl)c4)c23)cc1Cl	none (no result: D2 PAM-1, D2 ag-1, D2 antag)
COc1ccc(C(=O)O/N=C(\N)Cc2ccc([N+](=O)[O-])cc2)c(OC)c1	D2 PAM-1 inconclusive, D2 ag-1 42
CCCc1cnc2c(c1SCC(=O)N1CCC(C)CC1)c(=O)n(C)c(=O)n2C	none (no result: D2 PAM-1, D2 ag-1, D2 antag)
CCCN1CCN(c2nnc(-n3cccc3C(=O)Nc3cc(Cl)ccc3C)s2)CC1	none (no result: D2 PAM-1, D2 ag-1, D2 antag)
O=C(CN1C(=O)COc2ccc(S(=O)(=O)N3CCCCCC3)cc21)NCCc1ccccc1	none (no result: D2 PAM-1, D2 ag-1, D2 antag)
CC1=C(C(N)=O)C(c2cccc(C)c2)n2nc(-c3cccc(C)c3)nc2N1 (configuration not stated)	none (no result: D2 PAM-1, D2 ag-1, D2 antag)
COc1ccc(-n2c(Cc3cccn3C)nnc2SCC(=O)N2CCC(C)CC2)cc1	none
Clc1ccc2c(c1)C(N1CCNCC1)=Nc1ccccc1O2	D2 antag 76
COc1ccc(OC)c(N2C(=O)CC(Cc3ccc(C)cc3)C2=O)c1 (configuration not stated)	D2 PAM-2 35
COc1ccccc1-n1nc(-c2ccccc2)c2cnc3c(F)cc(F)cc3c21	none (no result: D2 PAM-1, D2 ag-1, D2 antag)
Cc1sc2nc(CSc3ccccc3)nc(N3CCN(C)CC3)c2c1C	D2 antag 89.9
CCOC(=O)C1CCN(C(=O)Cn2nc(CC)n3c(cc4occc43)c2=O)CC1	none (no result: D2 PAM-1, D2 ag-1, D2 ag-2, D2 antag)
CC(=O)c1ccc(N2CCN(C(=O)Nc3cn(CC(C)C)c(=O)c4ccccc34)CC2)cc1	none (no result: D2 PAM-1, D2 ag-1, D2 antag)
COCC1CCN(C(=O)c2ccc3oc(CCCc4ccccc4)nc3c2)C1 (configuration not stated)	D2 PAM-2 44.5
Cc1nnsc1C(=O)Oc1ccccc1Cl	none (no result: D2 PAM-1, D2 ag-1, D2 antag)
CSCCC(NS(=O)(=O)c1ccc2[nH]c(=O)c(=O)[nH]c2c1)C(=O)O (configuration not stated)	D2 antag 36
Cc1ccc2nc(NC(=O)CSc3nccn3Cc3ccc(Cl)cc3)sc2c1	none (no result: D2 PAM-1, D2 ag-1, D2 antag)
Cc1cc(OCCN2CCCCCC2)ccc1[N+](=O)[O-]	D2 antag 34
CCOC(=O)N1CCC(NC(=O)c2ccc(CS(=O)c3ccc(Cl)cc3)o2)CC1 (configuration not stated)	none
CCc1nnc(NC(=O)CN2CCN(c3nc(-c4ccccc4)cs3)CC2)s1	D2 antag 32
CC1=C(C(=O)Nc2cccnc2)C(c2ccc(F)cc2)n2nc(-c3cccc(C)c3)nc2N1 (configuration not stated)	none (no result: D2 PAM-1, D2 ag-1, D2 antag)
CCc1ccc(NC(=O)Cn2ccn(-c3ccc(C)c(C)c3)c(=O)c2=O)cc1	none (no result: D2 PAM-1, D2 ag-1, D2 antag)
Cn1c(=O)c2c(ncn2CC(=O)N2CCCc3ccccc32)n(C)c1=O	none
Cc1cn(C)c(CC(=O)Nc2cccc(Cl)c2C)c1C(=O)O	none (no result: D2 PAM-1, D2 ag-1, D2 antag)
CN(Cc1cccc(C(F)(F)F)c1)C(=O)C1CCC(=O)N(CC2CCCCC2)C1 (configuration not stated)	D2 antag 30.9
CN1CCCN(C(=O)CNC(=O)Cc2ccccc2)CC1	none
O=C(O)Cc1sc(Nc2ccccc2)nc1-c1ccccc1	none (no result: D2 PAM-1, D2 ag-1, D2 antag)
CC(C)n1c2ccccc2c2nc3ccccc3nc21	D2 PAM-2 40
O=C(CC1(O)C(=O)N(CCc2ccccc2)c2ccc(Br)cc21)c1ccccc1O (configuration not stated)	none (no result: D2 PAM-1, D2 ag-1, D2 antag)
Cc1cc(NC(=O)c2ccc(NC(=O)CCS(=O)(=O)c3cccs3)cc2)ccc1Br	none (no result: D2 PAM-1, D2 ag-1, D2 ag-2, D2 antag)
CCOc1ccc(C(=O)Nc2ccc(C(=O)OCc3cc(=O)n4c(C)csc4n3)cc2)cc1	none (no result: D2 PAM-1, D2 ag-1, D2 antag)
CS(=O)(=O)Nn1cnc2ccccc2c1=O	D2 PAM-2 34.9
O=C(COC(=O)c1ccc([N+](=O)[O-])o1)NCc1ccccc1	none (no result: D2 PAM-2, D2 ag-2, D2 antag)
CCOC(=O)C(Cc1cc(C(C)=O)ccc1OCC)C(=O)OCC	none
Cc1cc(C)c(C#N)c(SCc2ccccc2C)n1	D2 antag 34
CCOc1ccc(S(=O)(=O)N(C(=O)c2ccco2)c2cc3sc(=O)oc3c3ccccc23)cc1	D2 PAM-1 150, D2 ag-1 inconclusive
CCC(C)NC(=O)C1CCN(C(=O)c2ccccc2)CC1 (configuration not stated)	none
Cc1cccc(N2C(=O)C(Cl)=C(Nc3c(C)n(C)n(-c4ccccc4)c3=O)C2=O)c1C	none
O=C(COC(=O)c1cc([N+](=O)[O-])ccc1N1CCOCC1)c1ccc(OC(F)F)cc1OC(F)F	D2 ag-1 inconclusive, D2 antag 44.0
COc1ccccc1NC(=O)C(C)OC(=O)CCNS(=O)(=O)c1ccc(C)c(C)c1 (configuration not stated)	D2 antag 40.0
O=C(COC(=O)/C=C/c1ccc(OC(F)F)cc1)NC(=O)NC1CCCCC1	none (no result: D2 PAM-2, D2 ag-2, D2 antag)
Cc1cc(C)c(C#N)c(N2CCN(S(=O)(=O)Cc3ccccc3)CC2)n1	none
COC(=O)/C(=C/Nc1ccc(O)cc1)[N+](=O)[O-]	D2 PAM-1 86
